Records with an inconclusive call do not appear. Active and inactive are the calls of the source. How the source made its calls, unless noted: active means hit-call score of the fitted dose curve at least 0.9, where 1 is the maximum; inconclusive means response in the unintended direction; inactive means score below 0.9.
Assays:
[1] = target: Retinoic acid receptor RXR-alpha (Homo sapiens) (UniProt P19793); test: TOX21_TR_RXR_BLA_Antagonist_Followup_ratio: Tox21 Thyroid Hormone Receptor beta Retinoid X Receptor alpha (RXRa) Antagonism Beta-lactamase (BLA) Follow-Up Assay, Ratio (AID 2283972)
Retinoic acid receptor RXR-alpha (Homo sapiens), sequence (P19793 whole entry, looked up, the tested form may be a part): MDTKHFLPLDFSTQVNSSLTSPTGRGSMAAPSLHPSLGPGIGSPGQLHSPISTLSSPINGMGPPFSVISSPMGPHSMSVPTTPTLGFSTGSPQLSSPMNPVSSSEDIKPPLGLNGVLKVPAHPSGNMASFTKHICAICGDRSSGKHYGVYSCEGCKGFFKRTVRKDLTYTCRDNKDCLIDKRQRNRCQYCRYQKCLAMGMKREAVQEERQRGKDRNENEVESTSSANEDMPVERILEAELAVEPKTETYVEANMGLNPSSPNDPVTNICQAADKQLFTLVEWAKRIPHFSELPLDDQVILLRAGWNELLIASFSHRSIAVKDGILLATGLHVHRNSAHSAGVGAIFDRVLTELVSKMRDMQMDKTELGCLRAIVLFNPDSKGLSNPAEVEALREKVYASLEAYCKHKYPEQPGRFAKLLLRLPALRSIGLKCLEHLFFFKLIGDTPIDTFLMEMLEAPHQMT
Summary of the method: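 Antagonist mode used GAL4 UAS-driven beta-lactamase in HEK293T cells expressing RXRa, treated for 16 h with compound concentration series. Activity was taken from the blue/green (460:530 nm) ratio of cleaved to uncleaved substrate.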

[2] = TOX21_TR_RXR_BLA_Antagonist_Followup_viability: Viability Assessment in the Tox21 Thyroid Hormone Receptor beta Retinoid X Receptor alpha (RXRa) Antagonism Beta-lactamase (BLA) Follow-Up Assay (AID 2283979)
Summary of the method: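 Follow-up compounds (11 concentrations, triplicate) were incubated 16 h at 37C/5% CO2 with HEK293T RXRa-bla cells seeded at 2,500/well in charcoal-stripped-serum medium. ATP content by CellTiter-Glo luminescence gave viability; curves fitted in both directions against DMSO.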

[3] = CCTE_Harrill_HTTr_Viability_DMEM_6hr: (Pilot) CCTE's 6-hour Cell Viability Assessment for the High-Throughput Transcriptomics (HTTr) Platform, in MCF-7 cells cultured in DMEM + 10% fetal bovine serum, Harrill Lab (AID 2283973; active means hit-call score of the fitted dose curve at least 0.9, where 1 is the maximum; inactive means score below 0.9)
Summary of the method: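 Propidium iodide uptake imaged by high-content analysis after six hours of chemical treatment in an eight-concentration series. Cells: MCF-7 grown in DMEM with 10% fetal bovine serum; DMSO as baseline.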

[4] = CCTE_Harrill_HTTr_Viability_DMEM_12hr: (Pilot) CCTE's 12-hour Cell Viability Assessment for the High-Throughput Transcriptomics (HTTr) Platform, in MCF-7 cells cultured in DMEM + 10% fetal bovine serum, Harrill Lab (AID 2283974; active means hit-call score of the fitted dose curve at least 0.9, where 1 is the maximum; inactive means score below 0.9)
Summary of the method: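 Propidium iodide dye exclusion imaged by high-content microscopy after 12 h chemical exposure (eight concentrations) of MCF-7 cells grown in DMEM plus 10% FBS; values fitted in both directions relative to DMSO.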

[5] = CCTE_Harrill_HTTr_Viability_DMEM_24hr: (Pilot) CCTE's 24-hour Cell Viability Assessment for the High-Throughput Transcriptomics (HTTr) Platform, in MCF-7 cells cultured in DMEM + 10% fetal bovine serum, Harrill Lab (AID 2283975; active means hit-call score of the fitted dose curve at least 0.9, where 1 is the maximum; inactive means score below 0.9)
Summary of the method: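 Pilot study: propidium iodide dye exclusion, imaged by high content microscopy, after 24 h compound exposure (eight concentrations) in MCF-7 cultured in DMEM + 10% fetal bovine serum; DMSO served as negative control and baseline.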

[6] = CCTE_Harrill_HTTr_Viability_PRF_DMEM_6hr: (Pilot) CCTE's 6-hour Cell Viability Assessment for the High-Throughput Transcriptomics (HTTr) Platform, in MCF-7 cells cultured phenol red-free DMEM + 10% charcoal-stripped fetal bovine serum, Harrill Lab (AID 2283976; active means hit-call score of the fitted dose curve at least 0.9, where 1 is the maximum; inactive means score below 0.9)
Summary of the method: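 Membrane integrity by high-content imaging of propidium iodide uptake, six hours after dosing with eight concentrations. Cells: MCF-7 grown in phenol red-free DMEM plus 10% charcoal-stripped serum; DMSO serves as baseline for bidirectional fits.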

[7] = CCTE_Harrill_HTTr_Viability_PRF_DMEM_12hr: (Pilot) CCTE's 12-hour Cell Viability Assessment for the High-Throughput Transcriptomics (HTTr) Platform, in MCF-7 cells cultured in phenol red-free DMEM + 10% charcoal-stripped fetal bovine serum, Harrill Lab (AID 2283977; active means hit-call score of the fitted dose curve at least 0.9, where 1 is the maximum; inactive means score below 0.9)
Summary of the method: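 Membrane integrity was scored via propidium iodide dye exclusion imaging, fitted in both directions relative to DMSO. Compounds ran as eight-point dilutions for 12 hours on MCF-7 grown in phenol red-free DMEM plus 10% charcoal-stripped serum.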

[8] = CCTE_Harrill_HTTr_Viability_PRF_DMEM_24hr: (Pilot) CCTE's 24-hour Cell Viability Assessment for the High-Throughput Transcriptomics (HTTr) Platform, in MCF-7 cells cultured in phenol red-free DMEM + 10% charcoal-stripped fetal bovine serum, Harrill Lab (AID 2283980; active means hit-call score of the fitted dose curve at least 0.9, where 1 is the maximum; inactive means score below 0.9)
Summary of the method: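 Propidium iodide exclusion imaged at 24 h after dosing scores viability; cells were MCF-7 grown in phenol red-free DMEM plus 10% charcoal-stripped serum, tested in eight concentrations, fitted in both directions against DMSO.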

[9] = CCTE_Harrill_HTTr_Apoptosis_DMEM_6hr: (Pilot) CCTE's 6-hour Apoptosis Assessment for the High-Throughput Transcriptomics (HTTr) Platform, in MCF-7 cells cultured in DMEM + 10% fetal bovine serum, Harrill Lab (AID 2283981; active means hit-call score of the fitted dose curve at least 0.9, where 1 is the maximum; inactive means score below 0.9)
Summary of the method: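 MCF-7 cells grown in DMEM + 10% FBS were exposed for 6 hours to an eight-point dilution series. CellEvent Caspase 3/7 Green signal was imaged; activity fitted bidirectionally against DMSO.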

[10] = CCTE_Harrill_HTTr_Apoptosis_DMEM_12hr: (Pilot) CCTE's 12-hour Apoptosis Assessment for the High-Throughput Transcriptomics (HTTr) Platform, in MCF-7 cells cultured in DMEM + 10% fetal bovine serum, Harrill Lab (AID 2283982; active means hit-call score of the fitted dose curve at least 0.9, where 1 is the maximum; inactive means score below 0.9)
Summary of the method: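 Caspase-3/7 activity was measured by high-content imaging (CellEvent Caspase 3/7 Green) after a 12-hour exposure of MCF-7 cells grown in DMEM with 10% FBS. Eight-point concentration series, fitted bidirectionally against vehicle.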

Nc1ccn([C@@H]2O[C@H](CO)[C@@H](O)C2O)c(=O)n1 (stereo partly drawn)
outcome [1]: inactive | outcome [2]: inactive

Nc1cc(Cl)c(-c2cc(Cl)c(N)cc2Cl)cc1Cl
AC50 [1]: 24.6 µM (active) | AC50 [2]: 28 µM (active)

Clc1ccc(Nc2nnc(Cc3ccncc3)c3ccccc23)cc1
outcome [1]: inactive

CC(C)c1c(C(=O)Nc2ccccc2)c(-c2ccccc2)c(-c2ccc(F)cc2)n1CC[C@@H](O)C[C@@H](O)CC(=O)O
outcome [1]: inactive | outcome [2]: inactive

O=c1cc(-c2ccccc2)oc2ccc3ccccc3c12
outcome [2]: inactive

COc1ccccc1NC(=O)c1cc2ccccc2cc1O
AC50 [1]: 22 µM (active) | AC50 [2]: 24.1 µM (active)

CCCCc1oc2ccccc2c1C(=O)c1cc(I)c(OCCN(CC)CC)c(I)c1
outcome [3]: inactive | AC50 [4]: 46.3 µM (active) | AC50 [5]: 73.9 µM (active) | outcome [6]: inactive | AC50 [7]: 39.5 µM (active) | AC50 [8]: 70.4 µM (active) | outcome [9]: inactive | outcome [10]: inactive
